# Laboratory results taken from ChEMBL document CHEMBL4513216, “Probing the Open Global Health Chemical Diversity Library for Multistage-Active Starting Points for Next-Generation Antimalarials” (ACS Infect Dis, 2020).
# Hit rate of the full screen: of about 69,000 compounds, about 8,600 (12%) showed an effect of 50% or more. For the sample, strong results were picked, then their nearest neighbours and some compounds at random.
# Test system: Plasmodium berghei
# Assay: Screen against P. berghei liver stage (PbLuc), transformed with Luciferase, at 10uM
# Type: functional, HepG2
# Settings: tested at 10 uM
row,Structure (SMILES),INHIBITION [%]
1,O=C(C(c1ccccc1)S(=O)(=O)c1ccccn1)N1CCCC1 (configuration not stated),14.2
2,CN(Cc1csc(-c2cccs2)n1)C(=O)CN1CCOC1=O,55
3,CN(C)C(=O)CNC(=O)c1cc2ccccc2nc1N1CCCC1,42.3
4,Cc1cccc(CN2CC[C@@H]3[C@@H]2CCN3C(=O)c2cc(C)oc2C)n1,-6.23
5,O=C(C1CN(c2ncc(F)cn2)CC12CCOCC2)N1CC=CC1 (configuration not stated),37.8
6,Cc1nn(C)c2nc(N3CCCCC3c3ccc(F)cc3)sc12 (configuration not stated),-11.6
7,CCCN1C[C@@H]2CC[C@H]1CN(Cc1cccc(-n3cccn3)c1)C2,48.2
8,CCn1cc(NC(=O)NCc2ccc(CO)c(F)c2)cn1,-59.4
9,Cc1cc(C(=O)N2C[C@@H]3CC[C@H]2CN(Cc2ccccn2)C3)nc(N)n1,4.59
10,CN1CCN(C)C(CNc2c(C#N)cnc3ccc(Cl)cc23)C1 (configuration not stated),7.18
11,CN1CC[C@]2(CN(S(C)(=O)=O)C[C@H]2c2ccccc2)C1=O,48.4
12,CS(=O)(=O)N1CCc2c(nnn2CC2CC2)C1COCC1CC1 (configuration not stated),58.5
13,CCN1CCN(C(=O)C2CCOC2)c2ccccc21 (configuration not stated),48.3
14,Cn1ccc2c(NC(=O)Cn3ncc4c(c3=O)CCCCC4)cccc21,6.29
15,COc1cc(CNC(=O)N(Cc2ccc(F)cc2F)C2CC2)ccn1,-15.5
16,Cc1cc(CN2CCN(Cc3ccccc3F)CC2)no1,-4.35
17,O=C(Cc1ccccc1F)N1CCN(Cc2noc(C3CC3)n2)CC1,52.3
18,CC(C)(C)C(=O)N1CC(=O)N(Cc2ccco2)CC(O)C1 (configuration not stated),40.4
19,CN(C)CCN1C(=O)CCCC12CCCN(C(=O)c1ccncc1)C2 (configuration not stated),5.68
20,O=C1CN(S(=O)(=O)c2ccc(F)cc2)CC(O)CN1CC1CC1 (configuration not stated),4.07
21,Cc1ccc(C(=O)N2C[C@H]3CC[C@@H](C2)N(Cc2ccccc2)C3)cn1,-13
22,CC(=O)Nc1nc(C(=O)NCc2ccc(N3CCCCCC3)nc2)cs1,67.2
23,Cc1nc[nH]c1CN1CCCN(c2nc3ccccc3s2)CC1,76.6

row,Structure (SMILES),INHIBITION [%]
1,OC(COc1ccccc1Br)COC1CCOCC1 (configuration not stated),-42.8
2,CCn1ccnc1CN1CCOC(Cn2cccn2)C1 (configuration not stated),37.9
3,CCC(=O)NCC(=O)NCC1CCN(c2cc(Cl)ccc2C)C1 (configuration not stated),23.73
4,O=S(=O)(Cc1ccccc1Cl)CC(O)CO (configuration not stated),27
5,CN(C)C(=O)CN1C[C@H]2CC[C@@H](C1)N(Cc1ccc3nsnc3c1)C2,33.8
6,C=C(C)CN1CCC(n2cc(C3CCCC3)nn2)CC1,46.4
7,COc1cccc(C(=O)N2CCc3c(nc(N)[nH]c3=O)C2)c1C,21.8
8,CN1CCOC[C@H]1c1nc(-c2cccc(F)c2)c[nH]1,9.51
9,O=C1[C@H]2CN(C3CCOC3)C[C@H]2CN1c1ccccc1 (some centres not stated),10.5
10,Cc1cccc(C(=O)N2CCn3cc(CN4CCCCC4)nc3C2)n1,49.7
11,CC(=O)N1CCC1c1cc(N2CC(O)C2)nc(C)n1 (configuration not stated),3.8
12,CCc1ccc(CNC(=O)NC(C)CN2CCOCC2)s1 (configuration not stated),-3.95
13,Cc1cnc(Nc2cccc(C3CCCN3C(=O)CO)n2)s1 (configuration not stated),-0.902
14,O=C(CCn1cnnn1)N1CCCC(CO)(CCCc2ccccc2)C1 (configuration not stated),23.1
15,Cc1nc(C)n(CC2CCCN2CC(=O)NCCC#N)n1 (configuration not stated),8.38
16,Cc1nc2n(n1)CC(NCC(=O)Nc1cc(C)on1)CC2 (configuration not stated),7.08
17,CC(C)Cc1nc(CN2CCN(CC(O)c3ccccc3)CC2)no1 (configuration not stated),23.5
18,Cc1oc(-c2ccco2)nc1CN1CCCC(Cn2cncn2)C1 (configuration not stated),-97.8
19,Cc1ccc(C(=O)NCC(O)c2ccc(F)c(F)c2)c(=O)[nH]1 (configuration not stated),26.6
20,CC(C)Cc1nc(NC(=O)c2cc(-c3cccnc3)n[nH]2)n[nH]1,40.1
21,CCCn1nc(C(=O)N(C)Cc2cnn(C)c2)ccc1=O,48.7
22,CCc1nnc2n1CCN(Cc1cccc3c1OCCO3)C2,50.35
23,Cn1ncc2ccc(C3CCCN(C(=O)Cc4cccs4)C3)nc21 (configuration not stated),58.5

row,Structure (SMILES),INHIBITION [%]
1,CN1CCN(C(=O)N2C[C@@H]3CC[C@H]2CN(Cc2ccccc2)C3)CC1,30.9
2,CN(C)CCC(Nc1nc(N)nc2c1CCNCC2)c1ccccc1 (configuration not stated),68.5
3,CN(Cc1ccco1)C(=O)CN1C(=O)c2ccccc2C1=O,33.4
4,O=C(c1ccccc1)N1CCCC2(CCN2Cc2cccc(F)c2)C1 (configuration not stated),61.1
5,Cc1cn[nH]c1C1CCCCN1C(=O)CCc1ccc(F)cc1 (configuration not stated),2.6
6,COCCN1CCCC1c1cccc2c1OCCO2 (configuration not stated),59.4
7,Cc1cncc(C(=O)N2C[C@H]3CCC[C@@]3(COc3ccccn3)C2)c1,24.5
8,CCN(C)C[C@@H]1CN(S(=O)(=O)c2cccc(C#N)c2)C[C@@H]1CO,36.2
9,CC(C)CNC(=O)c1nc(COc2ccc3c(c2)OCO3)no1,57.7
10,O=C(N1CCOCC1)[C@@]12CCO[C@@H]1CCN(Cc1ccccc1F)C2,36.3
11,c1ccc2sc(N3CCOC(Cn4cccn4)C3)nc2c1 (configuration not stated),26.3
12,CCC(=O)Nc1cc(Br)cnc1OCC(F)(F)F,67.1
13,CC(O)c1cccc(N2CCC3(CCC(=O)N(C4CCCC4)C3)CC2)n1 (configuration not stated),-9.31
14,O=C(NCc1nc(C2CC2)no1)N1CCOC(c2cccc(F)c2)C1 (configuration not stated),53.6
15,Cc1ncccc1Oc1ncnc(N2CCCC(O)(CO)CC2)c1C (configuration not stated),36.7
16,O=C(c1cnccn1)N1CCN(Cc2cscn2)CC1,25.85
17,O=C(N1CCOCC1)N1CCN(c2ccc(Cl)nn2)C(=O)C1,24.2
18,CN(C)C(=O)C1(Oc2ccc(Cl)cc2)CCNCC1,1.79
19,COc1ccc(Br)c(C(=O)NC(CC(=O)O)c2cccs2)c1 (configuration not stated),33.8
20,O=C(CN1CCCCC1)N1CCC(c2cc(=O)n3c(n2)CCCCC3)C1 (configuration not stated),-15.3
21,Cc1ccc2c(ccn2CCC(=O)NC[C@@H]2CCCN3CCCC[C@H]23)c1,-3.95
22,Nc1nc2c(c(NC3CCCC3)n1)CCN(C(=O)C1CCOC1)CC2 (configuration not stated),97.2
23,CCC(C(=O)NC1(CN2CCOCC2)CCCC1)n1cccn1 (configuration not stated),30.9

row,Structure (SMILES),INHIBITION [%]
1,COc1c(CNC(c2ccccc2)c2nccn2C)c(C)nn1C (configuration not stated),39.4
2,CCn1nc(C)cc1C(=O)N1C[C@@H]2C[C@@H](c3nc(C)cs3)O[C@@H]2C1,15.6
3,CCN(Cc1cccnc1)CC1CCCO1 (configuration not stated),-0.113
4,O=S(=O)(Cc1ccccc1)CC(O)Cn1cccn1 (configuration not stated),34
5,OCCN1CCC(c2csc(Nc3cnccn3)n2)CC1,0.825
6,CCc1nc(C2CCCN2CCS(=O)(=O)c2ccccc2)no1 (configuration not stated),22.007
7,CCOCc1cncc2c1CCN(C(=O)c1cscn1)C2,62
8,CCCS(=O)(=O)N1C[C@@H](c2ccccc2)[C@@]2(CCNC2=O)C1,53.9
9,CC(c1cccc(S(N)(=O)=O)c1)N(C)CCOc1ccccc1 (configuration not stated),22.3
10,OC[C@H]1CCCN1c1nccc(-c2cncnc2C2CCCCC2)n1,64.9
11,Cc1cnc(C(=O)N2CCC3(CC2)C(=O)NCCN3CC(C)C)cn1,26.5
12,Cc1ccc(-c2nc(CNCC3CN(C)CCO3)co2)cc1 (configuration not stated),-12.2
13,O=C(c1cc(C2CCCCN2CCO)n[nH]1)N1CCOCC1 (configuration not stated),-0.902
14,O=C(NCc1cc(N2CCOCC2)ncn1)c1cccc(CO)n1,71.1
15,Cn1cccc1C(=O)N1CCC2(CCCN(CC3CC3)C2=O)C1 (configuration not stated),9.63
16,CCN1CCO[C@@H]2CN(C(=O)c3cocn3)C[C@@H]2C1,18.7
17,Cc1cc(C)c2nc(C)cc(C(=O)NC(C)c3nnn[nH]3)c2c1 (configuration not stated),45.1
18,CN(C)S(=O)(=O)c1ccc(-c2nc(C#N)c(NC3CCCCC3)o2)o1,19.8
19,Cn1cc(NCCOc2ccc(F)cc2)cn1,8.09
20,COc1ccc2c(c1)CN(CC1CC1)C(=O)CCN2CC(C)(C)O,23.7
21,CCCN1CCCC2(CCN(Cc3cncn3C3CCCCC3)C2)C1=O (configuration not stated),-21.5
22,COc1cccc(CN2CCc3nc(C(=O)NCC(C)C)sc3CC2)c1,84.5
23,Cc1nn(C)c2cn(CC(=O)N3CCN(c4ccccc4)CC3)nc12,30.8

row,Structure (SMILES),INHIBITION [%]
1,COCCn1cc2c(n1)C(CNCc1ccc(F)cc1)OCC2 (configuration not stated),13.5
2,Cc1ccc(=O)n(CC(=O)N(C)Cc2csc(-c3cccs3)n2)n1,5.23
3,CCOc1ccc(NCC(=O)NCC(=O)N2CCCC2)c(C(F)(F)F)c1,16.5
4,COCC1c2c(cnn2C)CCN1Cc1ccc(C)cc1 (configuration not stated),31.7
5,COc1ccc(-c2cc[nH]n2)cc1CNC1CCCC1,72.1
6,Cc1ccc(C(=O)N2CCn3cc(CN4CCCCC4)nc3C2)o1,17.4
7,Cn1ncnc1NCc1ccc(Br)cc1,20.9
8,CCC(NC1Cc2ccccc2C1)c1ccc(S(C)(=O)=O)cc1 (configuration not stated),29.4
9,O=C(NCCNc1cnccn1)c1scnc1Cl,53.3
10,CNC(=O)CCNC(=O)c1cc(C)n(-c2cccc(OC)c2)c1C,11.2
11,O=C1CCC[C@]2(CN(S(=O)(=O)N3CCCCC3)C[C@H]2c2cccnc2)N1,17.4
12,CC(C)OCCN1CCc2cncnc2C1,24.4
13,O=C(NCCn1cccc1)C(c1ccccc1)N1CCCC1 (configuration not stated),15.4
14,Cc1cc(N(C)CCCn2cccn2)nc(-c2cccnc2)n1,-37.2
15,Cc1ccc(CN2CCN(C(=O)c3ccc(CO)cc3)C(C)C2=O)cc1 (configuration not stated),60.3
16,CN(Cc1ccc2c(c1)OCO2)C(=O)c1ccc(C2CCCNC2)cc1 (configuration not stated),-26.5
17,COCCCN(Cc1ccc(F)cc1Cl)C1CCS(=O)(=O)C1 (configuration not stated),34.9
18,Cc1cnn(CC2CCCN2Cc2nc(N)c3ccccc3n2)c1 (configuration not stated),31.2
19,O=C(O)c1cc(N2C[C@H](NC(=O)C3CCOCC3)[C@@H](C3CC3)C2)ccn1,3.68
20,c1cnn(C2CN(c3ncnc4[nH]ccc34)C2)c1,-4.73
